High-throughput results: PubChem BioAssay, Sanford-Burnham Center for Chemical Genomics
Only some compounds are listed: those with a hit (about 1.5% of all), similar ones and a draw of the others.
GC-B act – GC-B (human) receptor activation | P20594 | HEK293-GC-B cells, CNP EC30, cGMP TR-FRET; 0% at EC30 CNP, 100% saturating CNP | activation, % at 10 µM | 370,000 compounds, 0.11% hits | AID 1920062;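 active = activation at 10 µM reaching about 35% in either raw or pattern-adjusted values, limit read from the data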
GC-A act – GC-A (human) enzyme activation. HEK293 GC-A cells, cGMP TR-FRET, EC30 ANP; 0% at EC30 ANP, 100% saturating ANP. activation, % at 10 µM. 370,000 compounds, 0.14% hits; in the data active = activation above about 40%
NadD block – blocks S. aureus nicotinate mononucleotide adenylyltransferase; 360,000 compounds, 0.78% hits; purified NadD enzyme, colorimetric absorbance read-out; AID 602399; inhibition, % at 20 µM; in the data active = inhibition above about 26%
Neddyl block – inhibitors of human cullin neddylation. P61081+Q13564. inhibition, % at 25 µM. 360,000 compounds, 0.58% hits. TR-FRET cullin neddylation, biochemical; in the data active = inhibition above about 36%
Target sequence (P61081 whole entry, looked up): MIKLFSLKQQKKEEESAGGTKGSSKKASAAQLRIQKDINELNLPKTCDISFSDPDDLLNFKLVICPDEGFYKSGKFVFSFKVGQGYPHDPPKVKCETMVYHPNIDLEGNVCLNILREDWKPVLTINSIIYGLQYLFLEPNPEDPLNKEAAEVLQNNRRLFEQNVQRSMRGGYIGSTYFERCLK
Target sequence (Q13564 whole entry, looked up): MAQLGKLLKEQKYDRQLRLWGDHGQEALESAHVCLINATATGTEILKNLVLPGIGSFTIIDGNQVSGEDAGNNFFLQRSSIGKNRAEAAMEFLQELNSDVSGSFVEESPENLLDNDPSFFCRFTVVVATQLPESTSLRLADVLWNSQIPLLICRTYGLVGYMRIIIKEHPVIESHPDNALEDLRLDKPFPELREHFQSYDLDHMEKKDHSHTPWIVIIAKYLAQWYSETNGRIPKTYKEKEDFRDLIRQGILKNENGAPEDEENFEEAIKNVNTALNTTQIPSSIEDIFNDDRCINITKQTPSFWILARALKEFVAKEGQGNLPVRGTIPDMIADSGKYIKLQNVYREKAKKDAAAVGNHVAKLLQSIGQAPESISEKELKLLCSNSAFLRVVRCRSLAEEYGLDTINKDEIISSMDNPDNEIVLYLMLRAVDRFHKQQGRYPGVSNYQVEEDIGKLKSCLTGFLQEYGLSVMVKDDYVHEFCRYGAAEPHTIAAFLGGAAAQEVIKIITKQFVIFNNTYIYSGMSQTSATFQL
NadD inh conf – NadD (S. aureus) inhibition, single concentration confirmation; shares compounds with NadD block; purified S. aureus NadD, colorimetric enzyme assay; inhibition, % at 20 µM; 2,000 compounds, 13% hits; in the data active = inhibition mostly above about 42%, no sharp cut-off; inactive = mostly below about 42%
* = called active by the depositor; i = inactive; nt = not tested or not shown.

SMILES | GC-B act | GC-A act | NadD block | Neddyl block | NadD inh conf
CCCC/C=C1/[C@H](c2ccccc2)N(C)C2=N[C@H](c3ccccc3)CC(=O)N21 | -30.7 | -30.1 | nt | nt | nt
Brc1ccc2nc(-c3ccc(CN4CCC5(CC4)CNc4ccccc45)cc3)c(-c3ccccc3)nc2c1 | 3.9 | 3.4 | nt | nt | nt
Cc1ccc(C)c2nc3sc(C(=O)N4CCCc5ccccc54)c(N)c3cc12 | -9.2 | -0.4 | 32.4* | -21.8 | 7.2
Cc1oc2c(cc(NS(=O)(=O)c3ccc4c5c(cccc35)C(=O)N4)c3ccccc32)c1C(=O)OC(C)C | -12.8 | -0.8 | 30.5* | nt | 36.7*
O=S1(=O)c2ccc(N3CCSCC3)cc2Oc2ccccc2CN1Cc1cn(Cc2ccc(F)cc2)nn1 | 1.6 | 1.8 | nt | nt | nt
Cc1ccc(NC(=O)c2ccc(CS(=O)(=O)Cc3ccccc3C)o2)cc1C | -3.0 | -1.8 | nt | nt | nt
COc1ccc(C2CC(c3cccs3)=NN2C(=O)CSc2nc(=O)n3ccc(C)cc3n2)cc1 (configuration not stated) | 3.7 | 7.3 | 46.4* | -46.2 | 43.8
Nc1c(C(=O)O)sc2nc(-c3ccccc3)cc(-c3ccccc3)c12 | -1.9 | -0.3 | 24.8 | -45.0 | nt
COc1ccc(C2C(C(=O)Nc3cc(Cl)ccc3F)CCC(=O)N2c2ccc(OC)cc2)cc1 (configuration not stated) | -4.4 | -6.6 | nt | nt | nt
Cn1c(-c2c(N)n(CCCc3ccccc3)c3nc4ccccc4nc23)nc2ccccc21 | 1.3 | 3.8 | 35.1* | nt | 10.3
CCOC(=O)C1=CCN(S(=O)(=O)c2ccc(Br)cc2)C1c1cccc(Br)c1 (configuration not stated) | -11.2 | -11.4 | nt | nt | nt
COc1ccc(-c2ccc3c(N)c(C(=O)c4cccc(OC)c4)sc3n2)cc1 | 1.5 | -5.1 | 11.8 | 37.7 | nt
CC(C)COC(=O)C(C#N)c1nc2ccccc2nc1N1CCN(Cc2ccc3c(c2)OCO3)CC1 (configuration not stated) | -7.6 | -4.2 | 30.9* | 29.7 | 9.4
C=CCNC(=O)Nc1ccc2c(c1)[C@@]1(CC(=O)N(CC(C)C)C1c1ccccc1)C(=O)N2C (some centres not stated) | 0.8 | -0.2 | nt | nt | nt
Cc1ccc(-n2c(O)c(C=Nc3ccccc3-c3n[nH]c(=S)[nH]c3=O)c3ccccc3c2=O)c(C)c1 | 23.5 | 10.8 | 32.0* | -10.7 | 36.8
COc1ccc(-c2nsc3c(N4CCCCC4)ncnc23)cc1 | -14.0 | -5.9 | 6.8 | -167.1 | nt
O=C(Nc1nc2cc(Cl)ccc2s1)C1CCCN(S(=O)(=O)c2cccc3cccnc23)C1 (configuration not stated) | nt | nt | 36.3* | -283.7 | 10.6
Oc1ccc(C[C@@H](CN2CCCC2CN2C(=S)NC[C@@H]2Cc2ccccc2)N2C[C@H](Cc3ccccc3)N(CC3CCCCC3)C2=S)cc1 (some centres not stated) | 2.4 | 2.0 | 43.9* | -17.9 | 12.6
Cc1ccccc1NC(=O)COC(=O)c1ccc(S(=O)(=O)N2CCCCCC2)cc1 | 6.6 | 0.3 | 14.0 | 14.2 | nt
Cc1cccc(N2CC(C(=O)Nc3nnc(SCC(=O)Nc4nccs4)s3)CC2=O)c1 (configuration not stated) | 1.6 | -3.1 | 62.3* | -5.8 | 6.7
CC(C)(C)c1cccc(N/C(=C\C(=O)c2ccccc2)c2ccccc2)c1 | 4.7 | -2.1 | nt | nt | nt
Nc1c(C(=O)Nc2ccccc2)sc2nc(-c3ccco3)ccc12 | -6.1 | 4.0 | 34.7* | nt | 26.3
Cc1cc(NC(=O)CSc2nc3c(sc4ccccc43)c(=O)n2CCc2ccccc2)n[nH]1 | -9.5 | -2.0 | 33.9* | -9.3 | 2.2
C=C(C)[C@@H]1CC[C@]2(C(=O)O)CC[C@]3(C)[C@H](CC[C@@H]4[C@@]5(C)CC[C@H](O)C(C)(C)[C@@H]5CC[C@]43C)[C@@H]12 | -2.7 | -12.7 | 52.9* | 3.0 | 12.6
Cc1ccc2nc3c(cc2c1)CN(Cc1ccco1)C(=NCC1CCCO1)S3 (configuration not stated) | 16.3 | -2.8 | 45.2* | -33.7 | 9.8
SMILES | GC-B act | GC-A act | NadD block | Neddyl block | NadD inh conf
CCCCn1c(NC(=O)c2ccccc2)c(C#N)c2nc3ccccc3nc21 | 0.3 | 0.7 | 32.9* | 37.8 | 42.7
CC(=O)Nc1ccc(OCC(C)CN2CCC(C(O)(c3ccccc3)c3ccccc3)CC2)cc1 (configuration not stated) | -8.4 | -13.8 | nt | nt | nt
COC(=O)[C@]12C[C@H](CC(=O)NCc3ccc(OC)c(OC)c3)C(=O)N(Cc3ccc4c(c3)OCO4)C1=C[C@H](C(C)C)O[C@@H]2C1CC1 | -4.3 | -1.3 | nt | nt | nt
CC(C)C[C@@H](CNC(=O)OC(C)(C)C)NC(=O)c1nc[nH]c1C(=O)N[C@@H](CC(C)C)C(=O)CNC[C@H](CC(C)C)NC(=O)c1nc[nH]c1C(=O)N[C@@H](Cc1c[nH]c2ccccc12)C(=O)OC(C)(C)C | 5.0 | -0.5 | 30.2* | 8.9 | 5.3
COc1ccc(CC(=O)OCC(=O)N2N=C(c3ccccc3)CC2c2ccc(OC)cc2)cc1 (configuration not stated) | 10.0 | -0.8 | -7.0 | -19.8 | nt
CCCOc1ccc(N)cc1N | -2.5 | -3.5 | 44.2* | -10.3 | -3.0
Cc1cccc(N2CCN(C(=O)c3ccc4c(c3)NC(=O)C(CSCc3cccc(F)c3)N4)CC2C)c1 (configuration not stated) | -2.2 | -8.1 | 49.1* | 10.5 | 70.0*
O=C(N/N=C/c1coc2ccccc2c1=O)c1cn(-c2ccccc2)nc1-c1ccc(F)cc1 | -18.8 | -6.9 | 33.6* | 12.1 | 2.5
Cc1cc(C)nc(N2CCN(C(=O)CSc3nc4ccccc4nc3N3CC(C)OC(C)C3)CC2)n1 (configuration not stated) | 2.3 | 1.2 | nt | nt | nt
O=C(NCc1ccccc1)[C@H]1CCCN1C(=O)[C@H]1CCCN1C(=O)c1ccccc1C(F)(F)F | 0.3 | -1.1 | nt | nt | nt
CCOc1ccccc1NC(=O)C(OC(=O)c1ccc(NC(=O)CC#N)cc1)c1ccccc1 (configuration not stated) | 17.3 | 10.2 | 28.0* | 0.5 | 42.8
Oc1ccc(C[C@H]2CNC(=S)N2CC2CCCN2C[C@H](Cc2ccc(O)cc2)N2C[C@H](Cc3ccccc3)N(CC3CCCCCC3)C2=S)cc1 (some centres not stated) | 3.3 | -0.8 | 44.6* | -6.9 | 31.3
Cc1nc(SCC(=O)c2cc3ccccc3oc2=O)c(C#N)c(-c2ccccc2)c1C(=O)Nc1ccccc1 | 9.1 | -4.6 | 28.4* | -4.0 | -5.9
Nc1ccc2nc(-c3cccc(-c4nc5ccc(N)cc5[nH]4)c3)[nH]c2c1 | -9.0 | -10.7 | 39.1* | 30.4 | 23.8
CCOC(=O)C1=C(N)Oc2cc(O)ccc2C1c1ccccc1 (configuration not stated) | -4.1 | 30.0 | -2.0 | -0.8 | nt
CCOC(=O)[C@]12CCCC=C1N(Cc1ccc(OC)cc1)C(=O)[C@@H]2CC(=O)NCC12CC3CC(CC(C3)C1)C2 | 6.0 | 2.4 | nt | nt | nt
CCOc1ccccc1-c1cc(C(=O)N/N=C/c2ccc3c(c2)OCO3)c2ccccc2n1 | 16.5 | 12.7 | 35.2* | nt | 11.8
O=c1[nH]c(CN2CCN(c3ccccc3O)CC2)nc2scc(-c3ccccc3Cl)c12 | -6.7 | -5.2 | 11.6 | -5.5 | nt
O=C(Nc1ccc2nc(-c3ccco3)c(-c3ccco3)nc2c1)N1CCN(c2ccccn2)CC1 | -1.7 | -18.1 | 48.8* | 7.0 | 49.0*
O=C(N/N=C/c1ccc([N+](=O)[O-])o1)c1cn(-c2ccccc2)nc1-c1ccccc1 | 0.6 | -12.2 | 30.6* | 11.6 | 19.1
O=c1cc(/N=C/c2coc3c(ccc4ccccc43)c2=O)[nH]c(=S)[nH]1 | -2.9 | -3.8 | 64.7* | -18.1 | 1.8
Cc1ccc2c(c1)N(CCCC(=O)NCc1c(F)cccc1F)C(=O)CO2 | 6.8 | 3.9 | nt | nt | nt
COc1ccc(NC(=O)NNC(=O)c2cc(C3CC3)nc3ccccc23)c(OC)c1 | -8.0 | -1.3 | 1.4 | 3.8 | nt
CCOc1ccc(NC(=O)NNC(=O)c2ccc3ccccc3c2O)cc1 | 1.3 | 3.2 | 1.0 | 35.9 | nt
CCn1c2ccccc2c2cc(NC(=O)CSc3nnc(-c4ccc(OC)c(OC)c4)n3N)ccc21 | 0.1 | 0.2 | 13.1 | 6.3 | nt
